# Assays:
# Assay in all cases: DAPPL (digital affinity profiling via proximity ligation, sequencing); 10 mM Tris-HCl pH 7.5, 50 mM NaCl, 1 mM DTT, 4% glycerol, room temperature, 30 min; GST-TFs on glutathione beads, 16-mer random dsDNA library, 0.1% formaldehyde crosslink after washing; high values mean tight binding
# [1] = target: T1, FEV (Homo sapiens, UniProt Q99581 1-238); settings: protein: recombinant; tags: N-terminal GST; dsDNA, one strand shown
# T1 sequence: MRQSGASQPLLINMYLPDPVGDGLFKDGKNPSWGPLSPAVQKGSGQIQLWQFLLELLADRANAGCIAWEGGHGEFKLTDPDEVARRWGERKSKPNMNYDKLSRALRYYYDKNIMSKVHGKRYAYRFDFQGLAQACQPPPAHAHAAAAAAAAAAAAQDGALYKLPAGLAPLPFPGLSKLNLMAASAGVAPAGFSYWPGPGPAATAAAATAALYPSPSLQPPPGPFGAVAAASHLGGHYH
# Method in brief: (§1)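 Human transcription factors were made in yeast as GST fusions, captured on glutathione beads and barcoded with DNA. With a tag-only sample included, the pool was incubated with 200 nmole of a random double-stranded 16-mer DNA library in Tris/NaCl/DTT/glycerol buffer at room temperature for 30 min, then crosslinked with 0.1% formaldehyde after washing, ligated by proximity, amplified and sequenced. For binding signal, each hexamer's read frequency for a factor is divided by its frequency for the tag-only sample.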
# [2] = target: ETV5 (Homo sapiens, UniProt P41161 1-510); settings: protein: recombinant; tags: N-terminal GST; dsDNA, one strand shown
# Chain of ETV5 (P41161 whole entry): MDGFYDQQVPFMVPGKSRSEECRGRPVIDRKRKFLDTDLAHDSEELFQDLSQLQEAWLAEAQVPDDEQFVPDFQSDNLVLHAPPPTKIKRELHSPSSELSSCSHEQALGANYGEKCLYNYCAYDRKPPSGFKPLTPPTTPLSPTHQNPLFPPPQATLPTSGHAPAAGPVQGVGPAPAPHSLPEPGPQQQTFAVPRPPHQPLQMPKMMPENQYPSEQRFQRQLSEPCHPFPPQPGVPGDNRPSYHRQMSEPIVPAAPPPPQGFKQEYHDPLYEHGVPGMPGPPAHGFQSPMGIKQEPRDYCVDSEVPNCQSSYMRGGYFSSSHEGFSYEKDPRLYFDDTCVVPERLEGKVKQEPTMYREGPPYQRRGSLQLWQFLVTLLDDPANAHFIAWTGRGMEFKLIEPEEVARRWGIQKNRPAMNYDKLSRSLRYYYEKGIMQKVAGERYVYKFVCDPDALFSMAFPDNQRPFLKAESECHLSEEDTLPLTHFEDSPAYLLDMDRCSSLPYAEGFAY
# Method in brief: as §1
# [3] = target: HSF1 (Homo sapiens, UniProt Q00613 1-529); settings: protein: recombinant; tags: N-terminal GST; chain copies: 3; dsDNA, one strand shown
# Chain of HSF1 (Q00613 whole entry): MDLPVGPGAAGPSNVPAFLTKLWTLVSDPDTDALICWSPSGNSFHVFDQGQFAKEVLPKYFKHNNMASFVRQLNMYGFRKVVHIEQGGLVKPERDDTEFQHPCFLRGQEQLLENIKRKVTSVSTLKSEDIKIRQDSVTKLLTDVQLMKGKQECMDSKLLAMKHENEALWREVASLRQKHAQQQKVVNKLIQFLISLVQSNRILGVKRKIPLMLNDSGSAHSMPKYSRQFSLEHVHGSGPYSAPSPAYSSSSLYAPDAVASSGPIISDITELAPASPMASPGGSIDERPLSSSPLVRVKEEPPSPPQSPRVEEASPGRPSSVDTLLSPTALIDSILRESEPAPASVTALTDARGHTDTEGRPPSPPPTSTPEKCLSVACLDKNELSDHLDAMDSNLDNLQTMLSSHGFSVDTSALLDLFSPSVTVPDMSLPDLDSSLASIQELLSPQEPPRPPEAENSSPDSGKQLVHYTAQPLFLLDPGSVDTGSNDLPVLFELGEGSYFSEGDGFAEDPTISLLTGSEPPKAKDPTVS
# Method in brief: as §1
# [4] = target: T2, SPIC (Homo sapiens, UniProt Q8N5J4 1-248); settings: protein: recombinant; tags: N-terminal GST; dsDNA, one strand shown
# T2 sequence: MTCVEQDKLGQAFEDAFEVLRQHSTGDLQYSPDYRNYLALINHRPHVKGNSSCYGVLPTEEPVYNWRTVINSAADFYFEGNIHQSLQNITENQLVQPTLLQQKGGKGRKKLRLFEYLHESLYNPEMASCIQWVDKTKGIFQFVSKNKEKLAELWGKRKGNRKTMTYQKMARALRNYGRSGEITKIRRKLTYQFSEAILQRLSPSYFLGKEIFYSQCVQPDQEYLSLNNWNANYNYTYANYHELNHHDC
# Method in brief: as §1
# [5] = target: ELF4 (Homo sapiens, UniProt Q99607 1-663); settings: protein: recombinant; tags: N-terminal GST; dsDNA, one strand shown
# Chain of ELF4 (Q99607 whole entry): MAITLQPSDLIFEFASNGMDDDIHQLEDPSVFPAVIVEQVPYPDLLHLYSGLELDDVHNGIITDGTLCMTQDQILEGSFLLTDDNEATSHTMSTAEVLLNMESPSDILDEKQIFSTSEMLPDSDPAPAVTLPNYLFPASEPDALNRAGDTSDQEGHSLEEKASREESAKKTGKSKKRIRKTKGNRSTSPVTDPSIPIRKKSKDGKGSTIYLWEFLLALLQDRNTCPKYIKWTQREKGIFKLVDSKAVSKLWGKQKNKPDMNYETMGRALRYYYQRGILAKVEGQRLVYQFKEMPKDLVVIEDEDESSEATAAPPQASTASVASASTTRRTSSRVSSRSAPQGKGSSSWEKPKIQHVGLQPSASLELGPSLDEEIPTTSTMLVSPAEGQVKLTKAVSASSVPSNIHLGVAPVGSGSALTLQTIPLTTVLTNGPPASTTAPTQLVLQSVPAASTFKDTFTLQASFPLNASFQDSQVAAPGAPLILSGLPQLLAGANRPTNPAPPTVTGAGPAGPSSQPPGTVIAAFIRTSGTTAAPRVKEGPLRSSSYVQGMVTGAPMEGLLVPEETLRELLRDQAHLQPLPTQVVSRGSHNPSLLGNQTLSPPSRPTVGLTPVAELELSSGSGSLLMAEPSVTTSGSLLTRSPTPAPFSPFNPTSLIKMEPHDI
# Method in brief: as §1
# [6] = target: T3, ELK4 (Homo sapiens, UniProt P28324-2 1-405); settings: protein: recombinant; tags: N-terminal GST; dsDNA, one strand shown
# T3 sequence: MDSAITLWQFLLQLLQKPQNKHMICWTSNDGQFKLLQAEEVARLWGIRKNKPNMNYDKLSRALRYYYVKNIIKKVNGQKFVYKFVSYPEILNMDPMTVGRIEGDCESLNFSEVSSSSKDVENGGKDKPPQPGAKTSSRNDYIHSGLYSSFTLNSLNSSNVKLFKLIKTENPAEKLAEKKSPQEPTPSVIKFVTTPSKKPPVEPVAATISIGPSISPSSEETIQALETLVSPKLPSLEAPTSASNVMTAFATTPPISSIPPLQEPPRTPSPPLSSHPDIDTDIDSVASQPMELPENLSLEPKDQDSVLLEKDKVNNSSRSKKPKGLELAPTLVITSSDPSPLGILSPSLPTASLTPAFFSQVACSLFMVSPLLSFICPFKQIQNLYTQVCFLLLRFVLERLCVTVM
# Method in brief: as §1
# [7] = target: T4, ETV2 (Homo sapiens, UniProt O00321 1-342); settings: protein: recombinant; tags: N-terminal GST; dsDNA, one strand shown
# T4 sequence: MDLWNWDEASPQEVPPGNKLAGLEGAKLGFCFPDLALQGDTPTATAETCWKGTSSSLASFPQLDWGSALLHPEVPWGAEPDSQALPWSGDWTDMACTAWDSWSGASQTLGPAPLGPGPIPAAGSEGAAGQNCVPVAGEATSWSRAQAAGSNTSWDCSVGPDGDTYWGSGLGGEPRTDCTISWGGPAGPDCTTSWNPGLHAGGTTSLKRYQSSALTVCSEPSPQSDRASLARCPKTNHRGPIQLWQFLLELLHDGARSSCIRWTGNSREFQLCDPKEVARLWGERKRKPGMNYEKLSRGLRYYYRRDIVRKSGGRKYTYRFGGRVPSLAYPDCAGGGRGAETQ
# Method in brief: as §1
# [8] = target: T5, ELF3 (Homo sapiens, UniProt P78545 1-371); settings: protein: recombinant; tags: N-terminal GST; dsDNA, one strand shown
# T5 sequence: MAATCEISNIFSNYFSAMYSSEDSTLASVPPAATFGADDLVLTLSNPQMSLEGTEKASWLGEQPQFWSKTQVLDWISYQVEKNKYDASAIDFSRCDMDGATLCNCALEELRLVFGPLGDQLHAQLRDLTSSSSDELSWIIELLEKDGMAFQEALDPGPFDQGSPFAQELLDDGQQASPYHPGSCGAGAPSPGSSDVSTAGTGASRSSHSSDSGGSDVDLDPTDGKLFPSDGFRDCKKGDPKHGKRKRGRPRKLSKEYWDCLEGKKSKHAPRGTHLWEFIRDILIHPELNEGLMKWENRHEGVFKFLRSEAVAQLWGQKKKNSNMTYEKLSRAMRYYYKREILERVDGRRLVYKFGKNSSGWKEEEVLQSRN
# Method in brief: as §1
# [9] = target: CRX (Homo sapiens, UniProt O43186 1-299); settings: protein: recombinant; tags: N-terminal GST; dsDNA, one strand shown
# Chain of CRX (O43186 whole entry): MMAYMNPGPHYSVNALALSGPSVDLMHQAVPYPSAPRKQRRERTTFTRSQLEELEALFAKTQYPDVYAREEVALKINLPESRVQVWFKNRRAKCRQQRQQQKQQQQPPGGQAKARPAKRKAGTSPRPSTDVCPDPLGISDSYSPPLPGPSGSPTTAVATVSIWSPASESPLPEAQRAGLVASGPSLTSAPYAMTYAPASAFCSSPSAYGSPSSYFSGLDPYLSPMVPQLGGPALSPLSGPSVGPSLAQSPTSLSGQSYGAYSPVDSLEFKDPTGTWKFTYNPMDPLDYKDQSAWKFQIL
# Method in brief: as §1
# [10] = target: ETV1 (Homo sapiens, UniProt P50549 1-477); settings: protein: recombinant; tags: N-terminal GST; dsDNA, one strand shown
# Chain of ETV1 (P50549 whole entry): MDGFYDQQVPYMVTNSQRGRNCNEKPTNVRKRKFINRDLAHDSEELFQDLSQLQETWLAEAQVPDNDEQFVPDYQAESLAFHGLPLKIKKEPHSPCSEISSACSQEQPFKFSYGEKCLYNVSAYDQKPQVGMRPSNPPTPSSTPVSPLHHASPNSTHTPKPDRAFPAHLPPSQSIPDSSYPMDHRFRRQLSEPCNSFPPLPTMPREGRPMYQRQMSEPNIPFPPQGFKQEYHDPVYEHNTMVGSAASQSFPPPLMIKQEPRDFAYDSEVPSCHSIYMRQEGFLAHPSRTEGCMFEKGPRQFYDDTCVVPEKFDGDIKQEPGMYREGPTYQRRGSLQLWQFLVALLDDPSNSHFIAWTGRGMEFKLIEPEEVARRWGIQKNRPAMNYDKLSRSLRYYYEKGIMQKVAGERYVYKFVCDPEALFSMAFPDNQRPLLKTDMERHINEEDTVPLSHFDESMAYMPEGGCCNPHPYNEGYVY
# Method in brief: as §1
# [11] = target: T6, ERF (Homo sapiens, UniProt P50548 1-548); settings: protein: recombinant; tags: N-terminal GST; dsDNA, one strand shown
# T6 sequence: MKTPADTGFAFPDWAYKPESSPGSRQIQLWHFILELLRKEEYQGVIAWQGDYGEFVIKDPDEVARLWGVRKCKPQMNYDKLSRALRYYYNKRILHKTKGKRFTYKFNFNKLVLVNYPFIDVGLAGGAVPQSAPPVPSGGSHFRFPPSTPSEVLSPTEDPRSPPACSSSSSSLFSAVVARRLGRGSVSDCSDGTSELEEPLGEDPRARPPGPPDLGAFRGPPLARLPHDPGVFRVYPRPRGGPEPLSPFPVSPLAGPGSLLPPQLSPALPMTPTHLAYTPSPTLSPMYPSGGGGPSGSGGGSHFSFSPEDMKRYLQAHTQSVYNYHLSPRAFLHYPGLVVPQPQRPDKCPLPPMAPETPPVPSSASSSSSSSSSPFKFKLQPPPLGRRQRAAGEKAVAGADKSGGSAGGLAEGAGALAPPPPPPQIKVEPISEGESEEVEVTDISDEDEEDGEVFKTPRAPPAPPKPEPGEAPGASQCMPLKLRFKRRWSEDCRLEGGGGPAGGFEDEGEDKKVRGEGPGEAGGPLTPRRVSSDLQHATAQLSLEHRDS
# Method in brief: as §1
# [12] = target: T7, ETV3L (Homo sapiens, UniProt Q6ZN32 1-361); settings: protein: recombinant; tags: N-terminal GST; dsDNA, one strand shown
# T7 sequence: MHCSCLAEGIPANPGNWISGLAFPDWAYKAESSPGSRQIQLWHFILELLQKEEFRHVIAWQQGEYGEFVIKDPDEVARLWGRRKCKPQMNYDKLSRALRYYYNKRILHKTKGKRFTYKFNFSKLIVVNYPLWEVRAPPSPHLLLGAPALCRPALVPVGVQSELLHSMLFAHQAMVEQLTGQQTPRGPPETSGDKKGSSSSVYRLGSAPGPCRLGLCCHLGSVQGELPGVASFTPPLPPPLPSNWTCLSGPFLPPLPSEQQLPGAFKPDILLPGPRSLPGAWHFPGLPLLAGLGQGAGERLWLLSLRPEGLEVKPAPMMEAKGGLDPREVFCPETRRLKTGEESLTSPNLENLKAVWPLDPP
# Method in brief: as §1
# [13] = target: T8, ETS2 (Homo sapiens, UniProt P15036 1-469); settings: protein: recombinant; tags: N-terminal GST; dsDNA, one strand shown
# T8 sequence: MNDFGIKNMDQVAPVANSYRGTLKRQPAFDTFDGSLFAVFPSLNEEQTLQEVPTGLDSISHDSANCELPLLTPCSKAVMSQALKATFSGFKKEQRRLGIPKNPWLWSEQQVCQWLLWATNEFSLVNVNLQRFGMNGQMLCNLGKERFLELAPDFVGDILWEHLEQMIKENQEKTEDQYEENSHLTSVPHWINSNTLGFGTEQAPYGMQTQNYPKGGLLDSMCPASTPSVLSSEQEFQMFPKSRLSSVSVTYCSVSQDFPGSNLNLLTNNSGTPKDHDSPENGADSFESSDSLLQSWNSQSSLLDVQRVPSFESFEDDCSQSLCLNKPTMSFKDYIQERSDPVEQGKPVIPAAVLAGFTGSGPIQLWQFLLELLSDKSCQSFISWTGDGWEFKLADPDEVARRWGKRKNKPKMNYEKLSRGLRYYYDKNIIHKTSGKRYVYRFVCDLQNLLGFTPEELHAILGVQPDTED
# Method in brief: as §1
# [14] = target: T9, SPDEF (Homo sapiens, UniProt O95238 1-335); settings: protein: recombinant; tags: N-terminal GST; dsDNA, one strand shown
# T9 sequence: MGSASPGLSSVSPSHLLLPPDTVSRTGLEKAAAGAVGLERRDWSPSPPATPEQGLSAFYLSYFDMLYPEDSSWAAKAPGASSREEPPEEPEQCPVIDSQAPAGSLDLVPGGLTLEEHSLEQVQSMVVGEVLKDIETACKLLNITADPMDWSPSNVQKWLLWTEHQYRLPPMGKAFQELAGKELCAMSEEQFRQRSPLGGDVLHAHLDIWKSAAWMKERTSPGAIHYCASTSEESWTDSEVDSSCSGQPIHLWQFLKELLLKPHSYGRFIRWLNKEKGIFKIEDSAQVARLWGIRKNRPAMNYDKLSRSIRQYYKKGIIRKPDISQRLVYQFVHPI
# Method in brief: as §1
# [15] = target: T10, ETV7 (Homo sapiens, UniProt Q9Y603 1-341); settings: protein: recombinant; tags: N-terminal GST; dsDNA, one strand shown
# T10 sequence: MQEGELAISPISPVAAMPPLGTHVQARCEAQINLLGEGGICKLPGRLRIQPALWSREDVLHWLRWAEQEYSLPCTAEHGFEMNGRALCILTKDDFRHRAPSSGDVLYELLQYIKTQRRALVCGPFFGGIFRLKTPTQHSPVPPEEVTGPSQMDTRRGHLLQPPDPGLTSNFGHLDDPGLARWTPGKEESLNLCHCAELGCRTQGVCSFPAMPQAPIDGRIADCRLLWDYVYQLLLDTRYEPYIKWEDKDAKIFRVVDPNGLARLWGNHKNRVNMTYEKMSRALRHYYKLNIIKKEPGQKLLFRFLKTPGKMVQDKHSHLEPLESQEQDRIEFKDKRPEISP
# Method in brief: as §1
# [16] = target: T11, ELF5 (Homo sapiens, UniProt Q9UKW6-2 1-255); settings: protein: recombinant; tags: N-terminal GST; dsDNA, one strand shown
# T11 sequence: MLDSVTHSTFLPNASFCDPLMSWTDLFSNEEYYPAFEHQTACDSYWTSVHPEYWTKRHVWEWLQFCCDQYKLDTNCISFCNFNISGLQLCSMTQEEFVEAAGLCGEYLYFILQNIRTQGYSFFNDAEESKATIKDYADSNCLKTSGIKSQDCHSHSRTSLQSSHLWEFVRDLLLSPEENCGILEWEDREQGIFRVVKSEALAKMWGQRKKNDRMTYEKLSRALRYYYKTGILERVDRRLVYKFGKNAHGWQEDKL
# Method in brief: as §1
# [17] = target: T12, ETV3 (Homo sapiens, UniProt P41162-2 1-143); settings: protein: recombinant; tags: N-terminal GST; dsDNA, one strand shown
# T12 sequence: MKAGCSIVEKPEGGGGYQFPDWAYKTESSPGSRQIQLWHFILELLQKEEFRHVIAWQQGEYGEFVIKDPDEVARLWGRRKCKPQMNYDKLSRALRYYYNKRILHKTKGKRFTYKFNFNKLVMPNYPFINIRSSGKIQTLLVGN
# Method in brief: as §1
# [18] = target: ETV6 (Homo sapiens, UniProt P41212 1-452); settings: protein: recombinant; tags: N-terminal GST; dsDNA, one strand shown
# Chain of ETV6 (P41212 whole entry): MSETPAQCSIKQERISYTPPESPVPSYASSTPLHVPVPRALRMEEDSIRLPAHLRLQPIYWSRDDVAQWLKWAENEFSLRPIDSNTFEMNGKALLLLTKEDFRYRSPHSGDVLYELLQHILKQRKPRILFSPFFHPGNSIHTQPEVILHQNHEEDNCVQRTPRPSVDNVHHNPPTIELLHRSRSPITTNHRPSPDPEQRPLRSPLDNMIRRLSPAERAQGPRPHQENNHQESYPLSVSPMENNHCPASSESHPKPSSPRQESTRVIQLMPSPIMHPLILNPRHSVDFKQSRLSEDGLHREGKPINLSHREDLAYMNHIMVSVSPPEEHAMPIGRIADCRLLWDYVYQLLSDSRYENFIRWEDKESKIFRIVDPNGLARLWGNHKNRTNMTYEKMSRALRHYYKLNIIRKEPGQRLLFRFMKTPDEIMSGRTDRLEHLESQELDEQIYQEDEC
# Method in brief: as §1
sequence,measurement,setting,value
CCTTGA,binding signal,[1],"1.19 fold enrichment (6-mer frequency, TF over GST control)"
same,binding signal,[2],"1.25 fold enrichment (6-mer frequency, TF over GST control)"
same,binding signal,[3],"1.07 fold enrichment (6-mer frequency, TF over GST control)"
same,binding signal,[4],"1.27 fold enrichment (6-mer frequency, TF over GST control)"
same,binding signal,[5],"1.22 fold enrichment (6-mer frequency, TF over GST control)"
same,binding signal,[6],"1.22 fold enrichment (6-mer frequency, TF over GST control)"
same,binding signal,[7],"1.11 fold enrichment (6-mer frequency, TF over GST control)"
same,binding signal,[8],"1.26 fold enrichment (6-mer frequency, TF over GST control)"
same,binding signal,[9],"1.16 fold enrichment (6-mer frequency, TF over GST control)"
same,binding signal,[10],"1.17 fold enrichment (6-mer frequency, TF over GST control)"
same,binding signal,[11],"1.27 fold enrichment (6-mer frequency, TF over GST control)"
same,binding signal,[12],"1.17 fold enrichment (6-mer frequency, TF over GST control)"
same,binding signal,[13],"1.2 fold enrichment (6-mer frequency, TF over GST control)"
same,binding signal,[14],"1.33 fold enrichment (6-mer frequency, TF over GST control)"
same,binding signal,[15],"1.14 fold enrichment (6-mer frequency, TF over GST control)"
same,binding signal,[16],"1.37 fold enrichment (6-mer frequency, TF over GST control)"
same,binding signal,[17],"1.19 fold enrichment (6-mer frequency, TF over GST control)"
same,binding signal,[18],"1.23 fold enrichment (6-mer frequency, TF over GST control)"

# Source: paper PMC7862700, “An all-to-all approach to the identification of sequence-specific readers for epigenetic DNA modifications on cytosine”
